Compound activity deposited in PubChem BioAssay by several laboratories.
Sampled rows, rich in hits. Any-hit rate of the full collection: about 3.5%.
TROY NFkB inh: blocks TROY-dependent signaling in reporter cells; inhibition, % at 10 µM; 360,000 tested, 0.98% active; AID 1347056; Q293 LMP1-TROYcd NF-kB luciferase reporter, 4 h;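 active means compounds whose plate-normalised and pattern-corrected inhibition of the luciferase reporter signal at the single screening dose is 50% or more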
HSP90 inh: blocks HSP90-mediated luciferase refolding in reticulocyte lysate. 290,000 tested, 0.91% active. Rabbit reticulocyte lysate, luciferase refolding luminescence, 3 h. AID 1789. inhibition, % at 5.6 µM;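 active means inhibition above the screen-wide mean plus 3 SD, computed separately per campaign, cut at about 16% in these data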;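 further: 0% = DMSO wells and 100% = 60 µM geldanamycin wells; inhibitors lower the luminescence because luciferase stays unfolded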
TRAIL sens C8: sensitizes caspase-8 expressing cells to TRAIL; NB7+C8 cells + TRAIL, ATPlite viability luminescence; inhibition (viability loss, TRAIL sensitization), % at 10 µM; 360,000 tested, 1% active; AID 624354;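 active means compounds causing at least 50% loss of cell viability in the single-dose screen, relative to plate controls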
Platelet DG rel: platelet dense granule release activity | human platelet-rich plasma, SFLLRN dense granule ATP release, luminescence | inhibition, %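 (compounds screened at 7.5 µM in platelet-rich plasma)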 | AID 1663 | 300,000 tested, 0.22% active;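 active means mean replicate score, as percent of positive control, at or above 50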
TWEAK Fn14 block: blocks TWEAK-Fn14 interaction in a reporter cell assay. 360,000 tested, 2% active. TWEAK-stimulated Fn14 reporter cells, luciferase luminescence, 8 h. inhibition, % at 10 µM. AID 1159606; in the data active means inhibition above about 50%
PPC-1+TRAIL kill: PPC-1 cancer cell killing with TRAIL present; 220,000 tested, 0.41% active; AID 1443; cell killing (% activity), % at 4 µM or 5 µM; PPC-1 cells + TRAIL, ATPLite viability luminescence;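 active means cell killing above 50% in the first pass at 4 µM, then a duplicate retest at 5 µM averaging 50% or more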;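 further: plate controls were cells with TRAIL plus DMSO for no effect and medium-only wells lacking cells for full effect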
HSP90 confirm: confirmation of HSP90 inhibitors | shares compounds with HSP90 inh | rabbit reticulocyte lysate, luciferase refolding luminescence, 3 h | inhibition, % at 5.9 µM | 2,300 tested, 64% active; in the data active means inhibition above about 18%;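 further: 0% = vehicle wells and 100% = reference inhibitor wells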
luciferase ctr: counter-screen for HSP90 inhibitors: inhibitors of firefly luciferase | AID 1847 | 2,300 tested, 48% active | shares compounds with HSP90 inh | inhibition, % at 5.9 µM | purified native firefly luciferase, luminescence;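 active means inhibition above the mean inhibition of all tested sample wells plus 3 SD, cut at about 10% in these data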;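 further: 0% = DMSO with luciferase and 100% = wells lacking luciferase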
Target sequence (P08659 whole entry, looked up): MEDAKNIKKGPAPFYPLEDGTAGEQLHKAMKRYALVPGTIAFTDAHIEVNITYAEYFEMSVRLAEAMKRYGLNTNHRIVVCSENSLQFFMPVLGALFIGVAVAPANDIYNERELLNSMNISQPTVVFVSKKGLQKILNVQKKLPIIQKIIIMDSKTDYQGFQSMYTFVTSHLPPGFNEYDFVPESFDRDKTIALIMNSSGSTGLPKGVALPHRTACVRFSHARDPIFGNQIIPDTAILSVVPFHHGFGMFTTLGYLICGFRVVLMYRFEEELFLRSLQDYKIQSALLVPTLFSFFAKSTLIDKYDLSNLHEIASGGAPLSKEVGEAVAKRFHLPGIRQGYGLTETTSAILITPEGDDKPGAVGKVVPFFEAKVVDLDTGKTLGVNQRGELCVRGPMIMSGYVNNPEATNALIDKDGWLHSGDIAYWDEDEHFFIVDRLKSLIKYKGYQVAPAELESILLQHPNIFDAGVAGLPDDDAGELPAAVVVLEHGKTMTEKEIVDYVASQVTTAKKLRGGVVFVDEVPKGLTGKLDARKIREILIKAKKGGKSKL
Starred values were filed as active, the others as inactive; x = no result given.

SMILES	TROY NFkB inh	HSP90 inh	TRAIL sens C8	Platelet DG rel	TWEAK Fn14 block	PPC-1+TRAIL kill	HSP90 confirm	luciferase ctr
COc1cccc(C(=O)Oc2ccc(/C=N/Nc3ccc(C(=O)O)cc3)cc2OC)c1	-5	22*	3	0	60*	x	48*	31*
CCOC(=O)C1=C(C)NC(C)=C(C(=O)OCC)C1C(=O)OCC(=O)NC1CCCCC1	4	x	12	x	-11	x	x	x
O=C(COc1ccccc1[N+](=O)[O-])Nc1cccc(S(=O)(=O)N2CCCC2)c1	-17	x	-8	x	-1	x	x	x
COc1ccc(C(C[N+](=O)[O-])c2c(C)[nH]n(-c3ccccc3)c2=O)cc1 (stereo not drawn)	20	26*	-18	-5	8	x	50*	-9
Cc1ccc(NC(=O)CN2C(=O)NC(Cc3ccccc3)C2=O)cc1 (stereo not drawn)	-9	-1	-10	12	4	3	x	x
Cn1cnnc1SCC(=O)Nc1sc2c(c1C(N)=O)CCC2	8	22*	-5	-7	-7	-18	5	-6
COc1cc(NC(=O)c2ccc(Cl)cc2)c(Cl)cc1NC(=O)c1cccnc1	-14	45*	-1	-3	-23	x	0	-9
COc1ccccc1OCCNc1cc(N2CCCCC2)ccc1[N+](=O)[O-]	-6	-1	3	3	-13	-6	x	x
COc1ccc2nc(NC(=O)c3cc(C)oc3C)sc2c1	-26	2	40	47	3	29	x	x
CCCn1c(C)cc(/C=C(\C#N)C(=O)OCC(=O)N(CC)c2c(N)n(Cc3ccccc3)c(=O)[nH]c2=O)c1C	-8	x	-17	x	-34	x	x	x
Cn1nnnc1Sc1ncnc2scc(-c3ccccc3C(F)(F)F)c12	9	x	-10	x	28	x	x	x
O=C(O)[C@H](Cc1c[nH]c2ccccc12)Nc1ncccc1[N+](=O)[O-]	8	5	8	5	34	x	x	x
CN=C1S/C(=C\c2cc(C)n(-c3ccccc3F)c2C)C(=O)N1C	80*	49*	55*	15	82*	40	65*	63*
COc1cc(N=Nc2c(O)c3ccccc3[nH]c2=O)c(OC)cc1N=Nc1ccccc1	36	11	-3	2	1	-23	2	-14
Cc1cc(C)nc(NS(=O)(=O)c2ccc(NC(=O)c3ccccc3Br)cc2)n1	-12	x	-17	x	-9	x	x	x
Cc1ccc(C(=O)Nc2ccsc2C(=O)O)cc1	-3	18*	30	-4	22	x	13	-1
O=C(N(c1ccccc1)c1ccccc1)N(c1ccccc1)c1ccccc1	-3	8	11	-7	2	19	x	x
O=C(COc1ccc(Cl)cc1Cl)NC(=O)N1CCCCC1	0	28*	-10	3	61*	18	37*	31*
Cc1ccc(C(=O)Nc2ccc(C)c(S(=O)(=O)Nc3ccccc3Cl)c2)s1	49	-6	3	-7	48	33	x	x
Cc1ccc(C(=O)N2CCC(Cc3ccccc3)CC2)cc1S(=O)(=O)N1CCOCC1	4	x	1	x	4	x	x	x
CN(Cc1ccccc1NCC(=O)Nc1ccccc1C#N)C1CCCCC1	-22	-1	4	-3	-7	15	x	x
CCC(=O)C1CCCN(C(=O)c2ccc3nc(-c4cccc(OC)c4)oc3c2)C1 (stereo not drawn)	53*	25*	16	7	39	x	32*	15*
CCc1nnc(NC(=O)c2cccc(OC)c2)s1	-36	5	9	-1	22	9	x	x
O=C(c1ccc(-c2ccccc2)cc1)N1CCC(C(=O)N2CCCC2)CC1	-1	-1	-5	-1	-12	10	x	x
COc1ccc(OC)c(Nc2nc(N)nc(CSc3nnc(N)s3)n2)c1	0	1	-7	-3	16	0	x	x
O=C1CC(c2ccccc2)=NN1c1nc(-c2ccccc2)cs1	35	2	-5	6	-9	28	x	x
CCC(=O)Nc1nc(C)c(-c2csc(Nc3ccccn3)n2)s1	-5	-7	1	0	-6	8	x	x
C#CCOCCOCCOCCNc1nc(N2CCN(C(=O)[C@H](Cc3ccc(O)cc3)n3cc([C@@H](N)C(C)CC)nn3)CC2)nc(N2CCN(C(=O)[C@H](CCCCN)n3cc([C@@H](N)CO)nn3)CC2)n1 (stereo partly drawn)	-2	21*	-15	2	-7	6	-2	-5
O=c1cc(-c2ccc(Cl)cc2)[nH][nH]1	-10	29*	-5	0	0	-2	4	-12
Nc1ccc(Cc2ccc(N)c(O)c2)cc1O	-11	24*	-7	x	-45	3	14	-6
